High-throughput results (PubChem)
SW480 rereplic: DNA re-replication induction in SW480 cells | SW480 DNA re-replication, Hoechst DNA content imaging, 48 h | Potency, µM (titrated, usually from 46.1 µM), most hits filed as activators | 340,000 compounds, 1.8% hits | AID 624297; further: nearly all actives have a fitted effect of over 55% in size
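250 cells/well; 23 nL cpd via pin tool; 48 hr, 37 C, 5% CO2; Hoechst 40 min; imager read of total nuclear intensity, ex 405/em 500-530 nm.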
KB-V1 MDR tox: kills drug-selected multidrug resistant KB-V1 cells; Potency, µM (highest dose often 46.1 µM), actives largely listed as cytotoxic; KB-V1 MDR cells viability, CellTiter-Glo, 72 h; 400,000 compounds, 3.4% hits; further: nearly all actives have a fitted effect of over 60% in size
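qHTS viability screen in drug-selected KB-V1 MDR cells: 72 h compound treatment at 37 degrees C, ATP luminescence end point.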
ALOX12 inh: inhibitors of human 12S-lipoxygenase ALOX12; P18054; purified 12hLO, xylenol orange hydroperoxide absorbance; Potency, µM (top dose mostly 108 µM), actives largely listed as inhibitors; 580,000 compounds, 1.1% hits
Target sequence (P18054 whole entry, looked up): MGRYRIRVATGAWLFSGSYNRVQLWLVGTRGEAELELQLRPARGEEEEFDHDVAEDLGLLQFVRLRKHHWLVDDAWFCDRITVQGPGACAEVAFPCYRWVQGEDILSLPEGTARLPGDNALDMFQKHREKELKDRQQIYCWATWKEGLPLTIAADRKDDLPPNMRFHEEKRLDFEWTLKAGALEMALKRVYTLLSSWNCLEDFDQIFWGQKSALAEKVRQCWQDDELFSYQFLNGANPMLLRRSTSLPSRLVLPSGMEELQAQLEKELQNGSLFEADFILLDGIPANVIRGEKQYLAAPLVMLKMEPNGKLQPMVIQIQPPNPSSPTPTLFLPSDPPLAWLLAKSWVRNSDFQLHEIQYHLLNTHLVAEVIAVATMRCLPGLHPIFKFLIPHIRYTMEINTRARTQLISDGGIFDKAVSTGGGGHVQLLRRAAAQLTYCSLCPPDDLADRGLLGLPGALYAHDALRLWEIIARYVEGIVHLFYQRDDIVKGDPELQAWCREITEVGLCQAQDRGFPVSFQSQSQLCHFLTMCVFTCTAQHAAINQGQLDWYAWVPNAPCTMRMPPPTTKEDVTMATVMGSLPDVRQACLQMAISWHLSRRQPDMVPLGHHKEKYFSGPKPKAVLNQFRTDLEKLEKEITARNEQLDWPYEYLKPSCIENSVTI
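Hydroperoxide product was detected by ferrous iron/xylenol orange as the 573 to 405 nm absorbance ratio. Arachidonic acid at 40 uM (final) was turned over for 30 min at room temperature by 150 nM human 12hLO, pH 7.0 Hepes buffer, after 15 min compound preincubation.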
PINK1 modulator: modulators of PINK1 expression; PINK1 immunofluorescence, high-content cytometry, 24 h; Potency, µM (series often up to 76.6 µM), most hits filed as activators; 410,000 compounds, 0.2% hits; AID 624263; active means well fitted activation curve with a large enough effect; inconclusive means small, poorly fitted or top-dose-only effect; cell line not stated here; further: nearly all actives have a fitted effect of over 65% in size
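Measures PINK1 amount and localization on or inside mitochondria by immunofluorescence. Stable cells get compounds at 5 concentrations for 24 hours before fixation and staining; CCCP controls included.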
KB-3-1 tox: kills parental KB-3-1 adenocarcinoma cells. Potency, µM (highest dose often 46.1 µM), usual class: cytotoxic. AID 1347075. KB-3-1 viability, CellTiter-Glo ATP luminescence, 72 h. 400,000 compounds, 1.4% hits; further: nearly all actives have a fitted effect of over 60% in size
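Viability of parental KB-3-1 cells, measured by CellTiter-Glo luminescence, followed a 72 h incubation at 37 °C with pinned compounds in phenol-red-free DMEM containing 10% FBS.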
MCF10A rereplic: DNA re-replication induction in MCF 10a cells; MCF 10A DNA re-replication, Hoechst nuclear intensity, 48 h; Potency, µM (titrated, usually from 46.1 µM), usual class: activators; 350,000 compounds, 2.9% hits; AID 624296; further: nearly all actives have a fitted effect of over 50% in size
Of the large screens only hits and unclear results are named; the others gave an inactive call; ! = a repeat was not active. An excerpt weighted towards active compounds, which were near 5.8% of everything screened. Unless noted, the call rests on the fitted dose curve; in most records, active means well fitted curve in the direction sought with a large enough effect; inconclusive means small, poorly fitted or top-dose-only effect, or another doubt; inactive means no such curve, though single readings can be large; an effect the other way counts as inactive or inconclusive.

CC(=O)N1CCN(c2nnc(-c3ccc(C)cc3)c3ccccc23)CC1	KB-V1 MDR tox inconclusive
O=C(CNCc1ccccc1)Nc1ccc(Cl)cc1	SW480 rereplic inconclusive, KB-V1 MDR tox inconclusive, KB-3-1 tox 10.3µM, MCF10A rereplic 18.4µM
CCCCNc1c(-c2ccc(SC3CCCCC3)cc2)nc2cnccn12	SW480 rereplic inconclusive, KB-V1 MDR tox 37µM!, ALOX12 inh inconclusive, MCF10A rereplic inconclusive
CNc1oc(/C=C/c2ccccc2)nc1C#N	SW480 rereplic inconclusive, MCF10A rereplic 21µM
CC(C)(C)c1ccc(OCc2ccc(C(=O)N3CCOCC3)o2)cc1	SW480 rereplic inconclusive, KB-V1 MDR tox 26µM
CCOc1ccc(C(=O)N/N=C(\c2ccccc2)c2ccccn2)cc1	SW480 rereplic 8.2µM, KB-3-1 tox inconclusive
COc1ccc(-c2cn(Cc3ccc(C(=O)c4ccccc4)cc3)nn2)cc1	SW480 rereplic inconclusive, KB-V1 MDR tox 2.6µM!, KB-3-1 tox 4.1µM!, MCF10A rereplic 2.6µM
CC1(C)[C@H]2CC[C@@H](CNC(=O)c3cccc4[nH]ccc34)[C@@H]1C2	none (no result: SW480 rereplic, KB-V1 MDR tox, PINK1 modulator, KB-3-1 tox, MCF10A rereplic)
CN(C)S(=O)(=O)c1cccc2c1C(=O)c1ccccc1C2=O	SW480 rereplic 21µM
Cc1ccccc1C(=O)NC(=S)NCCN1CCOCC1	none
CCCCCCC1CCC(C(=O)NC(CCSC)C(=O)NC(C(=O)OC)C(C)C)CC1 (stereo unspecified)	MCF10A rereplic 7.31µM
COc1ccccc1CNc1nc(NCc2cccc(OC)c2OC)c2sccc2n1	KB-V1 MDR tox 21µM, ALOX12 inh inconclusive, PINK1 modulator inconclusive (no result: SW480 rereplic, MCF10A rereplic)
C=C1C(=O)O[C@H]2C[C@H]1[C@@H](OC(C)=O)C/C(C)=C/CC/C(C)=C\CC[C@]2(C)O	SW480 rereplic 23.1µM, MCF10A rereplic inconclusive
CCN1CCCC2(Cc3ccccc3CN(C(C)=O)C2)C1 (stereo unspecified)	none (no result: SW480 rereplic, KB-V1 MDR tox, PINK1 modulator, KB-3-1 tox, MCF10A rereplic)
COCCOC1CCOC2(CCN(C(=O)c3cccc(C)c3)CC2)C1 (stereo unspecified)	none (no result: SW480 rereplic, KB-V1 MDR tox, PINK1 modulator, KB-3-1 tox, MCF10A rereplic)
COc1ccc(N2CCN(C(=O)CCCOc3cc(=O)n(C)c4ccccc34)CC2)cc1	KB-V1 MDR tox 8.2µM
O=C1c2ccccc2S(=O)(=O)c2cc(N3CCC4(CC3)OCCO4)ccc21	KB-V1 MDR tox 7.31µM, MCF10A rereplic inconclusive
COc1ccc(/C=C\c2nccc3c2[nH]c2ccccc23)cc1	none (no result: SW480 rereplic, ALOX12 inh, MCF10A rereplic)
CCc1cc2c(cc1C1(C)OCCO1)C(C)(C)CCC2(C)C	none (no result: SW480 rereplic, KB-V1 MDR tox, PINK1 modulator, KB-3-1 tox, MCF10A rereplic)
Cc1cccc(-c2nc3ccccc3c(C)c2C#N)c1	none (no result: SW480 rereplic, KB-V1 MDR tox, PINK1 modulator, KB-3-1 tox, MCF10A rereplic)
CCn1nc(C(=O)NC2CCN(Cc3ccccc3)C2)c2ccccc2c1=O (stereo unspecified)	none (no result: SW480 rereplic, KB-V1 MDR tox, PINK1 modulator, KB-3-1 tox, MCF10A rereplic)
CC1=NNC(=O)/C1=C\c1cn(-c2ccccc2)nc1-c1cccs1	SW480 rereplic 4.1µM, ALOX12 inh inconclusive, MCF10A rereplic 2.6µM
Cc1ccc(S(=O)(=O)NCCN=C(CN2CCCC2)NS(=O)(=O)c2ccc(C)cc2)cc1	KB-V1 MDR tox 6.5µM
COc1ccc(C2CN=NC23CCCc2ccccc2C3=O)cc1 (stereo unspecified)	SW480 rereplic 18µM, KB-V1 MDR tox inconclusive, KB-3-1 tox inconclusive, MCF10A rereplic 18µM
Cc1cccc(NS(=O)(=O)c2cccs2)c1	none
O=C1C(SCCO)=C(SCCO)C(=O)c2ccccc21	KB-V1 MDR tox inconclusive, ALOX12 inh inconclusive, KB-3-1 tox inconclusive
COc1ccccc1N1C(=O)C=C(Sc2nc(C)cc(C)n2)C1=O	SW480 rereplic inconclusive, ALOX12 inh 10µM
COc1ccc(OC)c(C(c2nnnn2Cc2ccco2)N2CCN(C)CC2)c1 (stereo unspecified)	SW480 rereplic inconclusive
O=C(COc1ccc(Cl)cc1)Nc1c(NC2CCCCC2)c2ccccc2oc1=O	none (no result: SW480 rereplic, KB-V1 MDR tox, PINK1 modulator, KB-3-1 tox, MCF10A rereplic)
CCNC(=O)CN1CCN(C(=O)C2CCN(c3nc4ccccc4o3)CC2)CC1	none (no result: SW480 rereplic, KB-V1 MDR tox, PINK1 modulator, KB-3-1 tox, MCF10A rereplic)
COc1ccc(C2CC(c3cccs3)=NN2C(=O)CSc2nncn2C)cc1OC (stereo unspecified)	KB-V1 MDR tox inconclusive, MCF10A rereplic 4.6µM
O=C(CCl)Nc1cccc(S(=O)(=O)NC2=NCCCCC2)c1	KB-V1 MDR tox inconclusive, KB-3-1 tox inconclusive, MCF10A rereplic inconclusive
N#CCSc1nnc(-c2ccccc2)n1-c1ccc(Cl)cc1	none (no result: SW480 rereplic, KB-V1 MDR tox, PINK1 modulator, KB-3-1 tox, MCF10A rereplic)
CN(C)c1ccc(N=Nc2nc3ccccc3n2C)cc1	SW480 rereplic inconclusive, KB-V1 MDR tox inconclusive
CCN1CCN(Cc2cc(C)cc(CN(C)Cc3ncc(C)[nH]3)c2C)CC1	none (no result: SW480 rereplic, KB-V1 MDR tox, PINK1 modulator, KB-3-1 tox, MCF10A rereplic)
Cc1onc(-c2c(F)cccc2Cl)c1C(=O)Nc1sc2c(c1C(N)=O)CCC2	SW480 rereplic inconclusive, KB-V1 MDR tox inconclusive, ALOX12 inh inconclusive, KB-3-1 tox inconclusive, MCF10A rereplic 5µM
CC(Oc1ccccc1)C(=O)Nc1nc2c(s1)C(=O)CC(C)(C)C2 (stereo unspecified)	none
CNS(=O)(=O)c1cc(NC(=O)c2cccc(OCc3c(C)noc3C)c2)ccc1C	none (no result: SW480 rereplic, KB-V1 MDR tox, PINK1 modulator, KB-3-1 tox, MCF10A rereplic)
Cn1c(-c2ccc(F)cc2)cnc1NCc1ccccc1	SW480 rereplic inconclusive, KB-V1 MDR tox 21µM, ALOX12 inh inconclusive, KB-3-1 tox inconclusive, MCF10A rereplic inconclusive
O=C(COc1ncnc2ccccc12)Nc1ccc(F)cc1	none (no result: SW480 rereplic, KB-V1 MDR tox, PINK1 modulator, KB-3-1 tox, MCF10A rereplic)
CCCCC(=O)Nc1sc(C(=O)N(CC)CC)c(C)c1C(=O)OC	ALOX12 inh 35µM
COc1ccc(CCN(C(=O)C(F)(F)F)C(C(=O)NC2CCCCC2)c2ccc(C)s2)cc1OC (stereo unspecified)	none (no result: PINK1 modulator)
Cc1cc(C)c(NS(=O)(=O)c2cc(-c3cnc(C4CC4)o3)ccc2C)c(C)c1	none (no result: SW480 rereplic, MCF10A rereplic)
